Results filed as inconclusive are left out. Activity calls are given as the source filed them. Unless noted, the call rests on the fitted dose curve; in most records, active means well fitted curve in the direction sought with a large enough effect in the repeat runs; inconclusive means weak or mixed curves; inactive means no such curve, though single readings can be large; an effect the other way counts as inactive or inconclusive.
Experiments:
[1] = A CellTox Green Cytotoxicity Assay to monitor cytotoxicity in HepG2 cells - 0 hour (AID 1224882); further: nearly all actives have a fitted effect of over 35% in size
Summary of the method: (§1)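 Continuous culture of HepG2 cells with a membrane-impermeant DNA dye; rising fluorescence marks dead cells. Compound exposure lasted up to 40 h at 37 C, with reads every 8 h from 0 h.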

[2] = A CellTox Green Cytotoxicity Assay to monitor cytotoxicity in HepG2 cells - 32 hour (AID 1224883); further: nearly all actives have a fitted effect of over 50% in size; further: potency means the concentration at half of the fitted maximal effect
Summary of the method: as §1

[3] = A CellTox Green Cytotoxicity Assay to monitor cytotoxicity in HEK293 cells - 8 hour (AID 1224884); further: nearly all actives have a fitted effect of over 35% in size
Summary of the method: (§2)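 Each value comes from one timepoint of a single continuous run in which HEK293 cells with CellTox Green were exposed to compound for up to 40 h at 37 C, dye fluorescence rising with cell death.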

[4] = qHTS RealTime-Glo MT Cell Viability Assay in HepG2 cells - 16 hour (AID 1224885); further: nearly all actives have a fitted effect of over 50% in size
Summary of the method: (§3)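 Viability was tracked continuously by NanoLuc luminescence from prosubstrate reduced by living HepG2 cells, at successive time points over 40 h of compound exposure. Cells with reagent were preincubated 5 h at 37 °C before compound addition.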

[5] = qHTS RealTime-Glo MT Cell Viability Assay in HEK293 cells - 24 hour (AID 1224886); further: nearly all actives have a fitted effect of over 50% in size; further: potency means the concentration at half of the fitted maximal effect; on activity change, negative = cytotoxicity: top concentration of the series differs between compounds
Summary of the method: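 Viability tracked continuously by luminescence as live cells reduce a prosubstrate for NanoLuc; HEK293 cells preincubated 5 h, compound-treated at 37 C, and read at 0, 8, 16, 24, 32 and 40 h.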

[6] = qHTS RealTime-Glo MT Cell Viability Assay in HEK293 cells - 8 hour (AID 1224887); further: nearly all actives have a fitted effect of over 50% in size; further: potency means the concentration at half of the fitted maximal effect; on activity change, negative = cytotoxicity: top concentration of the series differs between compounds
Summary of the method: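 qHTS format; HEK293 cells with NanoLuc/prosubstrate reagent, 37 C/5% CO2 for 5 h pre-dosing; compounds 23 nL in DMSO; luminescence at each time point reflects viable cells.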

[7] = A CellTox Green Cytotoxicity Assay to monitor cytotoxicity in HEK293 cells - 16 hour (AID 1224888); further: nearly all actives have a fitted effect of over 35% in size
Summary of the method: as §2

[8] = qHTS RealTime-Glo MT Cell Viability Assay in HepG2 cells - 0 hour (AID 1224889); further: nearly all actives have a fitted effect of over 50% in size
Summary of the method: as §3

[9] = A CellTox Green Cytotoxicity Assay to monitor cytotoxicity in HepG2 cells - 8 hour (AID 1224890); further: nearly all actives have a fitted effect of over 45% in size
Summary of the method: as §1

[10] = qHTS assay to identify small molecule antagonists of the estrogen receptor alpha (ER-alpha) signaling pathway using the BG1 cell line in the presence of 0.1 nM 17-beta-estradiol - cell viability counter screen (AID 1259241); further: nearly all actives have a fitted effect of over 40% in size
Summary of the method: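 VM7Luc4E2 cells (endogenous ER-alpha, 4×ERE-luciferase), hormone-starved 5 days in charcoal-stripped FBS, were treated with compounds plus 0.1 nM 17beta-estradiol for 22 hr at 37C; viability read in same wells as CellTiter-Fluor live-cell protease fluorescence.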

[11] = qHTS assay to identify small molecule antagonists of the androgen receptor (AR) signaling pathway using the MDA cell line in the presence of 0.5 nM R1881 - cell viability counter screen (AID 1259242); further: nearly all actives have a fitted effect of over 45% in size
Summary of the method: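 Fluorescence from CellTiter-Fluor, which reports protease activity of live cells, was read 30 min after reagent addition to MDA-kb2 cells that had been incubated 16 hr with compound and 0.5 nM R1881.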

[12] = target: Estrogen receptor (Homo sapiens) (UniProt P03372); experiment: qHTS assay to identify small molecule antagonists of the estrogen receptor alpha (ER-alpha) signaling pathway using the BG1 cell line in the presence of 0.1 nM 17-beta-estradiol (AID 1259244); further: nearly all actives have a fitted effect of over 50% in size
Chain of Estrogen receptor (Homo sapiens) (P03372 whole entry, looked up): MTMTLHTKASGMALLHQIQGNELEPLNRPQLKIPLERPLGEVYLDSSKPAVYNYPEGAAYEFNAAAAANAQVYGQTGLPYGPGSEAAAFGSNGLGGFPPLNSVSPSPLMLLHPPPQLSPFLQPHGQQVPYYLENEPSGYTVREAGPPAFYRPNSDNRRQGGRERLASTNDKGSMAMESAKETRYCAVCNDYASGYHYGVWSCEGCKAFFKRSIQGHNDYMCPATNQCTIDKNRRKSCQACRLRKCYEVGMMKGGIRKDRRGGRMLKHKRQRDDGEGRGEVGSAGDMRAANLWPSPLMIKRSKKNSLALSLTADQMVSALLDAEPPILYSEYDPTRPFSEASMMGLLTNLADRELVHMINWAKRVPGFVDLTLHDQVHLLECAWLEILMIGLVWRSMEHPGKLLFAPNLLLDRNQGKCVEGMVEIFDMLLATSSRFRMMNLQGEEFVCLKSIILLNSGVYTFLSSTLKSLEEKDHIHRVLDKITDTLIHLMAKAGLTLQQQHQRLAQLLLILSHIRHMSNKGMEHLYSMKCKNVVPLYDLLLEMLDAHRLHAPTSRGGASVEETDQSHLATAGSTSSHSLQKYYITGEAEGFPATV
Summary of the method: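 Quantitative high-throughput screen in VM7Luc4E2 cells: compound plus 0.1 nM E2 (final), 22 h, 37C, 5% CO2; ONE-Glo added, 30 min room temperature, luminescence measured.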

[13] = qHTS assay to identify small molecule HDAC inhibitors (AID 1259364); further: top concentration of the series differs between compounds; nearly all actives have a fitted effect of over 45% in size
Summary of the method: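 Endogenous HDAC class I/II activity was measured in wild-type HCT-116 cells by HDAC-Glo luminescence after 2 h compound treatment.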

[14] = qHTS assay to identify small molecule HDAC inhibitors - cell viability counter screen (AID 1259365)
Summary of the method: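 Wild-type HCT-116 cells were seeded at 1,500 per well, incubated overnight at 37 C, then exposed to compounds in DMSO for 2hr. Viability was read by CellTiter-Glo luminescence after 30min at room temperature.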

[15] = qHTS assay to identify small molecule agonists of the sonic hedgehog signaling (Shh) pathway - cell viability counter screen (AID 1259366); further: nearly all actives have a fitted effect of over 50% in size
Summary of the method: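 NIH/3T3-derived 3T3 Gli1-Luc cells (stable Gli1-responsive firefly luciferase reporter) were seeded, rested 4 hr at 37 C/5% CO2, then exposed to compounds in DMSO for 24 hr; viability was read by CellTiter-Fluor fluorescence in the same wells.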

[16] = qHTS assay to identify small molecule agonists of the sonic hedgehog signaling (Shh) pathway (AID 1259368; calls by dose curve; further: series mostly up to about 92 µM; nearly all actives have a fitted effect of over 15% in size)
Summary of the method: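 Luminescent signal was taken as a measure of Gli1-controlled luciferase expression in stably transfected NIH/3T3-derived cells that had been treated for 24 hr with compounds delivered in DMSO.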

[17] = qHTS assay to identify small molecule antagonists of the sonic hedgehog signaling (Shh) pathway (AID 1259369; calls by dose curve; further: nearly all actives have a fitted effect of over 45% in size; further: potency means the concentration at half of the fitted maximal effect)
Summary of the method: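 Screening used 3T3Gli1-Luc cells at 2,000 per well, compounds delivered in DMSO, and conditioned medium as agonist stimulus; plates incubated 24hr at 37 C and 5% CO2 before a 30min luciferase step.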

[18] = qHTS assay to identify small molecule antagonists of the sonic hedgehog signaling (Shh) pathway - cell viability counter screen (AID 1259367); further: nearly all actives have a fitted effect of over 55% in size; further: potency means the concentration at half of the fitted maximal effect
Summary of the method: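 NIH/3T3-derived Gli1-Luc reporter cells, 2,000/well, plated 4 hr before compound addition, then stimulated with conditioned medium for 24 hr at 37C. Viability measured in the same wells by CellTiter-Fluor fluorescence, reagent added at 23 hr for 1 hr.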

[19] = target: Androgen receptor (Homo sapiens) (UniProt P10275); experiment: qHTS assay to identify small molecule antagonists of the androgen receptor (AR) signaling pathway using the MDA cell line in the presence of 0.5 nM R1881 (AID 1259243); further: nearly all actives have a fitted effect of over 50% in size
Chain of Androgen receptor (Homo sapiens) (P10275 whole entry, looked up): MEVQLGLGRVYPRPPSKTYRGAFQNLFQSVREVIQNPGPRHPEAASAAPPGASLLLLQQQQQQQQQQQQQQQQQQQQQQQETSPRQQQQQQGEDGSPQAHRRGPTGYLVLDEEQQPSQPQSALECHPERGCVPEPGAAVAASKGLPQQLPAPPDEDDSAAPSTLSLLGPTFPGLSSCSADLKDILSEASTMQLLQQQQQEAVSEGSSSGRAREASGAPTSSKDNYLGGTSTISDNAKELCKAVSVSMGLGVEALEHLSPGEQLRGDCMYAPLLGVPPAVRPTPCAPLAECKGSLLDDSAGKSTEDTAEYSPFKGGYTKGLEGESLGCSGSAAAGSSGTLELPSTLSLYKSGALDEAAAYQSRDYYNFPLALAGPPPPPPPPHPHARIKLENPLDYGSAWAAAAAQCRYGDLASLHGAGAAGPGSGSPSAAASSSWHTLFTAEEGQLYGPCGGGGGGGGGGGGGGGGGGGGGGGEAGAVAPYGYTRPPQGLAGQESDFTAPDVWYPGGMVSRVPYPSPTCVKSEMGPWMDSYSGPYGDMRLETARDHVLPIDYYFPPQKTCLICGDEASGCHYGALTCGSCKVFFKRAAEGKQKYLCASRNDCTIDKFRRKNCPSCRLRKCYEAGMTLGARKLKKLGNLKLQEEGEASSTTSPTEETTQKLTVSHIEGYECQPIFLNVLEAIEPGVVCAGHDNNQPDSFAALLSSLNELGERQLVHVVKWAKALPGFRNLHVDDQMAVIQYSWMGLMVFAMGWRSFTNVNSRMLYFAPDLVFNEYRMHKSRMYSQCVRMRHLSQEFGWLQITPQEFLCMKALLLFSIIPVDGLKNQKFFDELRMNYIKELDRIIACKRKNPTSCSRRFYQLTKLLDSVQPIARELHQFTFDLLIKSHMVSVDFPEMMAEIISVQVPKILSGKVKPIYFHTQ
Summary of the method: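 Inhibition of R1881 (0.5 nM final) induced reporter signal was measured in human MDA-kb2 cells; note the MMTV promoter also responds to GR. Exposure lasted 16 hr at 37C.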

[20] = qHTS assay to identify small molecule phospholipidosis (PLD) inducers (AID 1259344; active means well fitted curve in the direction sought with a large enough effect; an effect the other way counts as inactive or inconclusive)
Summary of the method: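 HepG2 cells, 900/well, treated with compound plus LipidTOX Red for 24 h at 37 C; amiodarone positive and DMSO negative controls. Fixed with paraformaldehyde/Hoechst, then high-content imaging scored LipidTOX pit count and integrated intensity per well and per cell.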
On the % scale 0 is the no-effect control and ±100 the full control effect.

C=CC(=O)N(C)C
inactive: Potency [1] | Potency [2] | Potency [3] | Potency [4] | Potency [5] | Potency [6] | Potency [7] | Potency [8] | Potency [9] | Potency [10] | Potency [11] | Potency [12] | Potency [13] | Potency [14] | Potency [15] | Potency [16] | Potency [17]

Oc1ccc(I)cc1
inactive: Potency [1] | Potency [2] | Potency [3] | Potency [4] | Potency [5] | Potency [6] | Potency [7] | Potency [8] | Potency [9] | Potency [10] | Potency [11] | Potency [12] | Potency [13] | Potency [14] | Potency [18] | Potency [16]

Nc1c(Oc2ccccc2)cc(O)c2c1C(=O)c1ccccc1C2=O
inactive: Potency [1] | Potency [2] | Potency [3] | Potency [4] | Potency [7] | Potency [8] | Potency [9] | Potency [11] | Potency [19] | Potency [12] | Potency [13] | Potency [14] | Potency [15] | Potency [17]
active: Potency [5] 21.3 µM | Potency [6] 10.7 µM

CC(C)[C@H](C(=O)OC(C#N)c1cccc(Oc2ccccc2)c1)c1ccc(OC(F)F)cc1 (some centres not stated)
inactive: Potency [1] | Potency [2] | Potency [3] | Potency [4] | Potency [5] | Potency [6] | Potency [7] | Potency [8] | Potency [9] | Potency [10] | Potency [11] | Potency [13] | Potency [14] | Potency [15] | Potency [16] | Potency [17]

NNC(=O)c1ccccc1
inactive: Potency [1] | Potency [2] | Potency [3] | Potency [4] | Potency [5] | Potency [6] | Potency [7] | Potency [8] | Potency [9] | Potency [11] | Potency [12] | Potency [14] | Potency [15] | Potency [16]
active: Potency [18] 39.6 µM

COCC(=O)N(c1c(C)cccc1C)[C@H](C)C(=O)OC
inactive: Potency [1] | Potency [2] | Potency [3] | Potency [4] | Potency [5] | Potency [6] | Potency [7] | Potency [8] | Potency [9] | Potency [10] | Potency [11] | Potency [12] | Potency [13] | Potency [14] | Potency [15] | Potency [16]

Cl/C=C\CCl
inactive: Potency [1] | Potency [2] | Potency [3] | Potency [4] | Potency [5] | Potency [6] | Potency [7] | Potency [8] | Potency [9] | Potency [10] | Potency [11] | Potency [13] | Potency [14] | Potency [18] | Potency [16] | Potency [17]

FC(F)(F)c1cccc(C2=CCN(CCc3ccc4ccccc4c3)CC2)c1
inactive: Potency [1] | Potency [2] | Potency [3] | Potency [4] | Potency [5] | Potency [6] | Potency [7] | Potency [8] | Potency [9] | Potency [10] | Potency [11] | Potency [20] | Potency [13] | Potency [14] | Potency [16] | Potency [17]

CCOP(=S)(OCC)OC(Cl)C(Cl)(Cl)Cl (configuration not stated)
inactive: Potency [1] | Potency [2] | Potency [3] | Potency [4] | Potency [5] | Potency [6] | Potency [7] | Potency [8] | Potency [9] | Potency [10] | Potency [11] | Potency [13] | Potency [14] | Potency [15] | Potency [18] | Potency [16]

ClCCN1CCOCC1
inactive: Potency [1] | Potency [2] | Potency [3] | Potency [4] | Potency [5] | Potency [6] | Potency [7] | Potency [8] | Potency [9] | Potency [10] | Potency [11] | Potency [12] | Potency [13] | Potency [14] | Potency [15] | Potency [18] | Potency [16] | Potency [17]

CCCCCCCCCCCCCCC(Br)C(=O)O (configuration not stated)
active: Potency [2] 17.4 µM
inactive: Potency [1] | Potency [3] | Potency [4] | Potency [5] | Potency [6] | Potency [7] | Potency [8] | Potency [9] | Potency [10] | Potency [11] | Potency [12] | Potency [13] | Potency [14] | Potency [15] | Potency [18] | Potency [16] | Potency [17]

Fc1cccc(Cl)c1CCl
inactive: Potency [1] | Potency [2] | Potency [3] | Potency [4] | Potency [5] | Potency [6] | Potency [7] | Potency [8] | Potency [9] | Potency [11] | Potency [12] | Potency [13] | Potency [14] | Potency [18] | Potency [16] | Potency [17]

CC(C)CCCCCOC(=O)c1ccccc1C(=O)OCCCCCC(C)C
inactive: Potency [1] | Potency [2] | Potency [3] | Potency [4] | Potency [5] | Potency [6] | Potency [7] | Potency [8] | Potency [9] | Potency [10] | Potency [11] | Potency [12] | Potency [13] | Potency [14] | Potency [15] | Potency [16]
active: Potency [17] 17 µM

Brc1c(Br)c(Br)c(Oc2c(Br)c(Br)c(Br)c(Br)c2Br)c(Br)c1Br
inactive: cytotoxicity [1] -0.0157% [at 15.8 µM] | cytotoxicity increase [2] 0.162% [at 15.8 µM] | cytotoxicity increase [3] -3.68% [at 15.8 µM] | activity change, negative = cytotoxic [4] 1.53% [at 15.8 µM] | activity change, negative = cytotoxicity [5] -0.0351% [at 15.8 µM] | activity change, negative = cytotoxicity [6] 4.64% [at 15.8 µM] | activity change [7] -4.12% [at 15.8 µM, active compounds read high] | activity change, negative = cytotoxicity [8] 13.9% [at 15.8 µM] | cytotoxicity increase [9] -0.348% [at 15.8 µM] | activity change, negative = cytotoxicity [10] 5.06% [at 19 µM] | viability change, negative = cytotoxic [11] -0.43% [at 19 µM] | activity change, negative = inhibition [13] -0.806% [at 19 µM] | activity change, negative = cytotoxicity [14] 2.12% [at 19 µM] | viability change, negative = cytotoxic [15] -1.06% [at 19 µM] | viability change, negative = cytotoxic [18] 4.4% [at 19 µM] | activity change [16] 0.699% [at 18.9 µM, active compounds read high] | activity change, negative = inhibition [17] 16.8% [at 19 µM]

N#Cc1ccccc1Cl
inactive: Potency [1] | Potency [2] | Potency [3] | Potency [4] | Potency [5] | Potency [6] | Potency [7] | Potency [8] | Potency [9] | Potency [10] | Potency [11] | Potency [13] | Potency [14] | Potency [15] | Potency [18] | Potency [16] | Potency [17]
